Results filed as inconclusive are left out. Some of the results follow. Where a call stands in place of a potency, no number is given. Activity calls are given as the source filed them. Unless noted, the call rests on the fitted dose curve; in most records, active means well fitted curve in the direction sought with a large enough effect; inconclusive means small, poorly fitted or top-dose-only effect, or another doubt; inactive means no such curve, though single readings can be large; an effect the other way counts as inactive or inconclusive.
Experiments:
[1] = Cytometric Cell-Based qHTS for Inhibitors of the mTORC1 Signaling Pathway in MEF (Tsc2-/-, p53-/-) Cells (AID 2660); further: potency means the concentration at half of the fitted maximal effect
Outline: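 Cells are plated, treated with compound for 24 hrs at 37 degree Celsius, then fixed, blocked and immunostained for phospho-rpS6 Ser235/236. Propidium iodide counterstain follows. Per-well % positive cells is derived from the PI-normalized phospho-S6 signal.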

[2] = High Content Imaging Cell-Based qHTS for Inhibitors of the mTORC1 Signaling Pathway in MEF Cells (AID 2667); further: potency means the concentration at half of the fitted maximal effect
Outline: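 WT MEFs (Tsc2-/-, p53-/- re-expressing Tsc2), in DMEM + 10% FBS, were treated with compound for 24 h at 37 C. Cells were then fixed and stained for phospho-rpS6 Ser235/236 with propidium iodide as cell count. Values are % positive cells, with thresholds set against rapamycin-treated cells.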

[3] = Cytometry Cell-Based qHTS for Inhibitors of the mTORC1 Signaling Pathway in MEF cells (AID 2668); further: potency means the concentration at half of the fitted maximal effect
Outline: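 Read-out: phospho-rpS6 Ser235/236 immunofluorescence normalized to propidium iodide intensity, scored as % active cells against a rapamycin (7.5 nM) threshold. Cells: Tsc2-/-, p53-/- MEFs stably expressing WT Tsc2, compound-treated 24 hrs at 37 degree Celsius.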

[4] = target: Tumor susceptibility gene 101 protein (Homo sapiens) (UniProt Q99816); assay: qHTS Validation Assay for Iinhibitors of HIV-1 Budding by Blocking the Interaction of PTAP/TSG101 (AID 485342; calls by dose curve)
Sequence of Tumor susceptibility gene 101 protein (Homo sapiens) (Q99816 whole entry, looked up, the tested form may be a part): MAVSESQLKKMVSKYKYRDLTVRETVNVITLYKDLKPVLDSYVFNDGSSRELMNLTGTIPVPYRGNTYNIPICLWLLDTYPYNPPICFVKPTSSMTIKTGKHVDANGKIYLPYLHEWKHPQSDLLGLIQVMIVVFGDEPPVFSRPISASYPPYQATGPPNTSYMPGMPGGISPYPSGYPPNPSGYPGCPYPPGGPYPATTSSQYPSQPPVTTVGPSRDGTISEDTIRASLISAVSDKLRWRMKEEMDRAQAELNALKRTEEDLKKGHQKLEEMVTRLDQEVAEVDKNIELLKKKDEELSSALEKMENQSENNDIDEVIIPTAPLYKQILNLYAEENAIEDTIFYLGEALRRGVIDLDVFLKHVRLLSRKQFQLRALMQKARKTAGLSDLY
Outline: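 FP read-out: FITC-PTAP peptide, 50 nM final, binding Tsg101 binding domain, 10 uM final; 20 min r.t.; 10 mM HEPES pH 7.5, 0.15 M NaCl, 0.01% Tween 20, 3 mM EDTA, 0.1 mM TCEP.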

[5] = qHTS Validation Assay to Find Inhibitors of Chronic Active B-Cell Receptor Signaling (AID 485345; active means well fitted curve in the direction sought with a large enough effect in the main read-out, with a control signal flat, not every such curve was filed as active; further: potency means the concentration at half of the fitted maximal effect)
Outline: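 TMD8 ABC-DLBCL cells stably carrying doxycycline-inducible IkappaBalpha–green luciferase fusion plus unfused red luciferase; compounds 46 uM to 3 nM, 4 h at 37C with doxycycline. Corrected green/red luminescence ratio normalized to 10 uM MG-132 and basal cell wells; curves fitted.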

[6] = target: Beta-2 adrenergic receptor (Homo sapiens) (UniProt P07550); assay: qHTS validation assay of beta-arrestin-biased ligands of beta2-adrenergic receptor (AID 485366)
Sequence of Beta-2 adrenergic receptor (Homo sapiens) (P07550 whole entry, looked up): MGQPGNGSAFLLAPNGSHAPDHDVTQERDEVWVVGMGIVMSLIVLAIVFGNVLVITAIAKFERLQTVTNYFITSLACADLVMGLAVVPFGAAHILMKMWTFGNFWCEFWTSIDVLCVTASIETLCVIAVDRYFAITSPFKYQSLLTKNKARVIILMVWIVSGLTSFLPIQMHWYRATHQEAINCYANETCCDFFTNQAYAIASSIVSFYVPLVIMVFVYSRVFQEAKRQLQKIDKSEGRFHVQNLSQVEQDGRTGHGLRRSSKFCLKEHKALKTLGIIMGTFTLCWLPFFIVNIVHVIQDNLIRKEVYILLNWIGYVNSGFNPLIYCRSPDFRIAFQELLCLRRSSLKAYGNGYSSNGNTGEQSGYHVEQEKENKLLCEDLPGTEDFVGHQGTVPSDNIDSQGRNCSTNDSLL
Outline: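 Values derive from curve-fitted %Activity of a luminescent beta-arrestin recruitment reporter; compounds tested up to 46 microM on Tango cells for 18 hr at 37 degrees C, 5% CO2.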

[7] = target: ATP-dependent 6-phosphofructokinase (Trypanosoma brucei brucei) (UniProt O15648); assay: qHTS Validation Assay to Find Inhibitors of T. brucei phosphofructokinase (AID 485368)
Sequence of ATP-dependent 6-phosphofructokinase (Trypanosoma brucei brucei) (O15648 whole entry, looked up): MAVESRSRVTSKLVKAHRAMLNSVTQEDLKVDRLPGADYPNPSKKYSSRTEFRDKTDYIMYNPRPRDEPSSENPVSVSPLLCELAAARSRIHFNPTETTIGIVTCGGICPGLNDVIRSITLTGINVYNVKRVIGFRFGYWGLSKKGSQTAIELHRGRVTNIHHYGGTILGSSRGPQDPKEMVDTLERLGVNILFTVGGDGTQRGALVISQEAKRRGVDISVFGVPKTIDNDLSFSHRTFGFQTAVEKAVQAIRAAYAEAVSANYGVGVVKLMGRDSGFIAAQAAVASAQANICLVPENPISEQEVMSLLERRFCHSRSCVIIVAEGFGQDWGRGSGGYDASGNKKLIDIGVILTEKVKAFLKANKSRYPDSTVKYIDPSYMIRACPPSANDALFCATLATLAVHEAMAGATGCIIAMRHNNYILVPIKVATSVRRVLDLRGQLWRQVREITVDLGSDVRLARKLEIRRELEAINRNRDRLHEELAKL
Outline: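 Enzyme reaction in triethanolamine buffer pH 8.0 with 5 mM MgCl2, 0.01% Tween20 and 0.1% BSA; PFK 1.25 nM, F6P 0.5 mM, ATP 0.1 mM, 45 min RT. ADP quantified by ADP-Glo.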

[8] = target: Thioredoxin reductase 1, cytoplasmic (Rattus norvegicus) (UniProt O89049); assay: qHTS Assay for Substrates of Mammalian Selenoprotein Thioredoxin Reductase 1 (TrxR1) (AID 488772);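 further: NADPH fluorescence in the first read after selenite addition and not the 8 min delta; series mostly up to about 57 µM; a drop in NADPH fluorescence below the no-compound background marks a TrxR1 substrate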
Outline: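 Quantitative HTS in Tris-HCl buffer at pH 7.5 with EDTA and Tween-20, using rat TrxR1, 400 uM NADPH and 400 uM selenite (final). A fall in initial NADPH fluorescence relative to background marked substrate behaviour.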

[9] = target: Thioredoxin reductase 1, cytoplasmic (Rattus norvegicus) (UniProt O89049); assay: qHTS Assay for Inhibitors of Mammalian Selenoprotein Thioredoxin Reductase 1 (TrxR1) (AID 488773); conditions: Potency: inhibition; further: nearly all actives have a fitted effect of over 40% in size; further: potency means the concentration at half of the fitted maximal effect
Outline: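 Steps: enzyme (90 nM) plus NADPH (400 uM final), 5 min at ~22 deg C; compound added, 15 min; selenite (400 uM final) added; fluorescence followed for 8 min. Concentration-response curves derived from the normalized delta values.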

[10] = target: Flap endonuclease 1 (Homo sapiens) (UniProt P39748); assay: qHTS Validation Assay for the Inhibitors of Human Flap endonuclease 1 (FEN1) (AID 488816); further: potency means the concentration at half of the fitted maximal effect
Sequence of Flap endonuclease 1 (Homo sapiens) (P39748 whole entry, looked up): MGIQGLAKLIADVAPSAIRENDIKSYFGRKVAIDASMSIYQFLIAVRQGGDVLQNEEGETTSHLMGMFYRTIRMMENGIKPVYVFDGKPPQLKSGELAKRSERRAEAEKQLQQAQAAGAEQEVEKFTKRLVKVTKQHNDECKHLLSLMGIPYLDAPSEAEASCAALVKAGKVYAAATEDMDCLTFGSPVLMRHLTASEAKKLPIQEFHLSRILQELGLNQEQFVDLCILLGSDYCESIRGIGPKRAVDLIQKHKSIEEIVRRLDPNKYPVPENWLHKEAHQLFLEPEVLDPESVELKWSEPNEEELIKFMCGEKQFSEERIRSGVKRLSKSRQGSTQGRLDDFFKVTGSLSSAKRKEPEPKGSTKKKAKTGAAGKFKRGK
Outline: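 Human FEN1 (10 nM) preincubated 15 min at room temperature with compounds, then flap DNA substrate added at 50 nM final. Fluorescence read at 0 and 15 min; concentration-response fitted with four-parameter Hill equation.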

[11] = target: Chromobox protein homolog 1 (Homo sapiens) (UniProt P83916); assay: qHTS Validation Assay for Inhibitors of HP1-beta Chromodomain Interactions with Methylated Histone Tails (AID 488953); further: nearly all actives have a fitted effect of over 50% in size; further: potency means the concentration at half of the fitted maximal effect
Sequence of Chromobox protein homolog 1 (Homo sapiens) (P83916 whole entry, looked up): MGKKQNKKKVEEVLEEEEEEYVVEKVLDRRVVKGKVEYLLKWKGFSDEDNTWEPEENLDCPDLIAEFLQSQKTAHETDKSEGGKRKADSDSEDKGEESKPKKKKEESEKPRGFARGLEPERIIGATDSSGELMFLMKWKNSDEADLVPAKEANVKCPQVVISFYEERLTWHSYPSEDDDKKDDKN
Outline: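 HP1-beta (50 nM) preformed 30 min with biotinylated H3(1-18)K9me3 peptide (50 nM) in PBS pH 7.4, 0.01% Tween-20. Compounds added for 30 min at room temperature. Complex disruption read by AlphaScreen with streptavidin donor/nickel chelate acceptor beads (10 ug/mL each).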

[12] = target: Methanococcus maripaludis chaperonin (MmCpn) (UniProt Q6LX38); assay: High-Throughput Screening for Modulators of Cytosolic Chaperonin Activity: MmCpn Primary Screen (AID 488978);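 further: 50 nM MmCpn enzyme hydrolysing 30 µM ATP at 37 °C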
Sequence of Methanococcus maripaludis chaperonin (MmCpn) (Q6LX38 1-543): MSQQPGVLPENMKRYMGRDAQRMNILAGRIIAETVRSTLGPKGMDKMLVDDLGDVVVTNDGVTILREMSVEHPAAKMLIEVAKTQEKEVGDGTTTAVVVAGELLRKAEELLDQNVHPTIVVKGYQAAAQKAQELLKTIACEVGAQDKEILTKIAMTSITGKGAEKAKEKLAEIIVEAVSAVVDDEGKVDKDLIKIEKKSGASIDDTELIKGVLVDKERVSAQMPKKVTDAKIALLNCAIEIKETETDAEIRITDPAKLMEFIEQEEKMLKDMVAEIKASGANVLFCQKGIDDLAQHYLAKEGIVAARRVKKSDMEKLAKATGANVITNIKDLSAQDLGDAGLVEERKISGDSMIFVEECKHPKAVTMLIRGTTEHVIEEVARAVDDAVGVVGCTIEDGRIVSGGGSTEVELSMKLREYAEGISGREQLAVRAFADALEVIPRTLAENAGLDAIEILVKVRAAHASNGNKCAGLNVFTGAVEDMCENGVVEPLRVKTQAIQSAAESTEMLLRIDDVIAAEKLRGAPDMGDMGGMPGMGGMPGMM
Outline: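 ADP formation read by HTRF Transcreener, 665/590 nm emission after 320 nm excitation. Enzyme: archaeal chaperonin at 50 nM final; substrate ATP 30 uM final; 10 min, 37C, after 5 min compound preincubation at RT.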

[13] = target: ATP-dependent DNA helicase Q1 (Homo sapiens) (UniProt P46063); assay: qHTS Validation Assay for Inhibitors of RecQ-Like Dna Helicase 1 (RECQ1) (AID 2353)
Sequence of ATP-dependent DNA helicase Q1 (Homo sapiens) (P46063 whole entry, looked up): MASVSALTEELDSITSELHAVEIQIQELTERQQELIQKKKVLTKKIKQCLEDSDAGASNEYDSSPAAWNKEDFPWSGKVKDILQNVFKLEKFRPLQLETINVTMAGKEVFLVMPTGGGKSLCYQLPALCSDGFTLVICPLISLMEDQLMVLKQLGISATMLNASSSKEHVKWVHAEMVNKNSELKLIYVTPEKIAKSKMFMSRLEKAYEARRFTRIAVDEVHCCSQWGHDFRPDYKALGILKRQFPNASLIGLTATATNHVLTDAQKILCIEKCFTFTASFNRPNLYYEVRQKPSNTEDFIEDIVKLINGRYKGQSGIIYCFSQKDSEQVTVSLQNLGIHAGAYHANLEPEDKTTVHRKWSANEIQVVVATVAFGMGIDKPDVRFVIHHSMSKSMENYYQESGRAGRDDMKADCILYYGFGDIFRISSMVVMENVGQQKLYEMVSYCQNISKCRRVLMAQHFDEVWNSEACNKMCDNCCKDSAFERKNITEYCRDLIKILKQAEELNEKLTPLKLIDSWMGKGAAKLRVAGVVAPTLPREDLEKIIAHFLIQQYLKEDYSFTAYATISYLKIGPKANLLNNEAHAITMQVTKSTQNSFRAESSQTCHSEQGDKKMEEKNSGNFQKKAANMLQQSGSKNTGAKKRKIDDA
Outline: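 50 nM RECQ1T1 preincubated 15 min with compound in Tris pH 8.0 buffer with MgCl2, DTT, Tween-20 and 2.5 ug/ml poly(dI-dC); started with 200 nM TAMRA/BHQ-2 forked duplex and 2 mM ATP. Unwinding read as fluorescence (525/598 nm), two reads 2 h apart.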

[14] = target: RecQ-like DNA helicase BLM (Homo sapiens) (UniProt P54132); assay: qHTS Validation Assay for Inhibitors of Bloom's syndrome helicase (BLM) (AID 2364); further: potency means the concentration at half of the fitted maximal effect
Outline: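 50 nM BLM preincubated 15 min at room temperature with compound in pH 8.0 Tris buffer containing 2.5 ug/ml poly(dI-dC); started with 200 nM TAMRA/BHQ-2 forked duplex and 2 mM ATP (final). Unwinding read as TAMRA fluorescence increase, two reads 2 h apart.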

[15] = target: Ubiquitin carboxyl-terminal hydrolase 2 (Homo sapiens) (UniProt O75604); assay: qHTS Validation Assay for Inhibitors of Ubiquitin-specific Protease USP2a Using CHOP2 as the Reporter (AID 463106)
Sequence of Ubiquitin carboxyl-terminal hydrolase 2 (Homo sapiens) (O75604 whole entry, looked up): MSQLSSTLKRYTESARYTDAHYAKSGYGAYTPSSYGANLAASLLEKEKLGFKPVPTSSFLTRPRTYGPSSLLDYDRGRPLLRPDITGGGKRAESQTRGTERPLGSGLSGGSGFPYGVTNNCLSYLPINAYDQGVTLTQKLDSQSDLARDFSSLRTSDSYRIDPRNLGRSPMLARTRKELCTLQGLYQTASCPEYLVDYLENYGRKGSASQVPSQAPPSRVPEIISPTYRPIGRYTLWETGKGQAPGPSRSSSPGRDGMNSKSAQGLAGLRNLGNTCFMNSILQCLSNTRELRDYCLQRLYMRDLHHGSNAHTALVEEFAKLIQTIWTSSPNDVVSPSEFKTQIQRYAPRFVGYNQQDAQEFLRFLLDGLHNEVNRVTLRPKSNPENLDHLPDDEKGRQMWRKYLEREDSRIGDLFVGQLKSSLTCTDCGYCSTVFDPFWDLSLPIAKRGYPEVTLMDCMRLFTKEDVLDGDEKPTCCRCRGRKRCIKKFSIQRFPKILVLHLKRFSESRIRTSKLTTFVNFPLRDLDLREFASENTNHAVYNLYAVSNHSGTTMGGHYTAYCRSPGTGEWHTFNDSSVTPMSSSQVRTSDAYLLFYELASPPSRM
Outline: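 USP2 core (10 nM final) was preincubated with compound 30 min at RT in pH 8.0 Tris/CaCl2/beta-ME/CHAPS buffer. Ub-CHOP2 and reporter substrate (25 nM final each) were then added, with fluorescence (Ex 485/Em 531) read after 60 min. Data were normalized to NEM full inhibition and fitted to concentration-response curves.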

[16] = Quantitative high throughput screen for delayed death inhibitors of the malarial parasite plastid, 96 hour incubation (AID 488745); further: nearly all actives have a fitted effect of over 70% in size; further: potency means the concentration at half of the fitted maximal effect
Outline: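 Luciferase-expressing P. falciparum in erythrocytes (2% hematocrit, 0.1% parasitemia) incubated with compound for 96 h at 37 C, 5% CO2, in RPMI 1640 with 0.5% Albumax. Growth inhibition read as decreased luminescence.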

[17] = target: M-phase phosphoprotein 8 (Homo sapiens) (UniProt Q99549); assay: qHTS Validation Assay for Inhibitors for MPP8 Chromodomain Interactions with Methylated Histone Tails (AID 488949); further: nearly all actives have a fitted effect of over 55% in size; further: potency means the concentration at half of the fitted maximal effect
Sequence of M-phase phosphoprotein 8 (Homo sapiens) (Q99549 whole entry, looked up): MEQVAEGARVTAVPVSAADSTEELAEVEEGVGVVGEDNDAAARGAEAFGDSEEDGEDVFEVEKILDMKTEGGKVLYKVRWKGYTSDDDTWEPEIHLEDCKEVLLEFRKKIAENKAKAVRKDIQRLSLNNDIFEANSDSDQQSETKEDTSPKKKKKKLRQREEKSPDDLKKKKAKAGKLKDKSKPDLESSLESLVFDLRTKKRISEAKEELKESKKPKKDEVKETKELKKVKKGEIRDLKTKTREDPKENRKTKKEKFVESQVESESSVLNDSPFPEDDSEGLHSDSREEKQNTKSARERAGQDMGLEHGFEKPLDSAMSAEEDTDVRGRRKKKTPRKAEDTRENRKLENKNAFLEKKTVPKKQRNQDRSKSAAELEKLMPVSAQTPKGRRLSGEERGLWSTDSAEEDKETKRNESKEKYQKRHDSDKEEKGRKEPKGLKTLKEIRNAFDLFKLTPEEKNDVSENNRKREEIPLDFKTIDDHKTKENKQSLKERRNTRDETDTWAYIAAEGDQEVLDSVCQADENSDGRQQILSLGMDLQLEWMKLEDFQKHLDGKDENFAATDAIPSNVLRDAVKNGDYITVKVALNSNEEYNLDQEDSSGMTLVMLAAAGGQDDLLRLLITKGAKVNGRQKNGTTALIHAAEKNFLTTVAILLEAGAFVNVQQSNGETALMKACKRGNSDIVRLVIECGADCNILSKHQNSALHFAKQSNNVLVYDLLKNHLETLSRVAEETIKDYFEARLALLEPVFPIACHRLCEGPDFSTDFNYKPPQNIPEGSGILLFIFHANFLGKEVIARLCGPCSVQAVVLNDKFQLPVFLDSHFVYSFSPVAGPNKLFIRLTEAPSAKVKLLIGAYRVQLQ
Outline: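 AlphaScreen read-out: streptavidin donor and nickel chelate acceptor beads (final 10 ug/mL), 30 min in the dark at RT. Complex of 50 nM MPP8 and 50 nM b-H3(1-18)K9me3 peptide had been exposed to compounds for 30 min beforehand.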

[18] = target: Transient receptor potential cation channel subfamily V member 1 (Homo sapiens) (UniProt Q8NER1); assay: HTS Assay for Compounds that Act as Enhancers of the Vanilloid Receptor 1 (AID 488979)
Outline: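 TRPV1 cells loaded with Fluo-8 calcium dye; compound added and Ca2+ signal (ex 480/em 520 nm) followed 3 min, then capsaicin at EC20 added and read 2 more min to detect enhancement.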

[19] = target: Endonuclease 4 (Escherichia coli (strain K12)) (UniProt P0A6C1); assay: Counterscreen for APE1 Inhibitors: qHTS Assay for Inhibitors of Endonuclease IV (AID 2565)
Outline: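 E. coli EndoIV at 2 nM final, preincubated 15 min at room temperature with compound, then 50 nM TAMRA/BHQ-2 THF abasic-site duplex added. Buffer: 50 mM Tris-HCl pH 7.5, 50 mM NaCl, 2 mM MgCl2, 1 mM DTT, 0.01% Tween-20. Kinetic fluorescence increase, third minus first read.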

[20] = Quantitative high throughput screen for delayed death inhibitors of the malarial parasite plastid, 48 hour incubation (AID 488752); further: nearly all actives have a fitted effect of over 65% in size; further: potency means the concentration at half of the fitted maximal effect
Outline: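 Erythrocytes infected with firefly luciferase-expressing P. falciparum (2% hematocrit, 0.1% parasitemia) cultured with compound for 48 h at 37 C, 5% CO2, in RPMI 1640/0.5% Albumax. Growth inhibition read as loss of luminescence.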

Compound | Potency [1] | Potency [2] | Potency [3] | outcome [4] | Potency [5] | outcome [6] | Potency [7] | outcome [8] | Potency [9] | Potency [10] | Potency [11] | outcome [12] | Potency [13] | Potency [14] | outcome [15] | Potency [16] | Potency [17] | outcome [18] | outcome [19] | Potency [20]
Oc1ccc2ccccc2c1SSc1c(O)ccc2ccccc12 | inactive | inactive | inactive | inactive | inactive | inactive | inactive | inactive | inactive | inactive | 0.006 µM (active) | inactive | – | – | – | – | – | – | – | –
O=C1c2ccccc2-c2n[nH]c3cccc1c23 | inactive | inactive | – | inactive | – | inactive | – | inactive | inactive | inactive | inactive | inactive | inactive | inactive | inactive | 4.65 µM (active) | inactive | inactive | – | –
CC(C)c1ccc2c(c1)c(SC(C)(C)C)c(CC(C)(C)C(=O)O)n2Cc1ccc(Cl)cc1 | inactive | inactive | – | inactive | – | inactive | inactive | – | inactive | – | inactive | inactive | – | 28.2 µM (active) | – | 7.38 µM (active) | inactive | – | inactive | 13.1 µM (active)
O=C(O)c1cccnc1Nc1cccc(C(F)(F)F)c1 | inactive | inactive | inactive | inactive | – | inactive | – | inactive | inactive | inactive | inactive | inactive | inactive | inactive | inactive | inactive | inactive | inactive | – | inactive
O=C1NC(=O)C(c2ccccc2[N+](=O)[O-])=C1Nc1ccc(O)c(Cl)c1 | inactive | inactive | inactive | inactive | inactive | inactive | – | inactive | 2.67 µM (active) | 18.9 µM (active) | 35.5 µM (active) | inactive | inactive | – | inactive | – | 56.2 µM (active) | inactive | – | inactive
COc1cc2c(cc1OC)C1CC(=O)C(CC(C)C)CN1CC2 (centres undefined) | inactive | inactive | – | inactive | – | inactive | – | inactive | inactive | inactive | inactive | inactive | – | – | inactive | – | inactive | – | – | –
Cc1cc(O)c2c(c1)C(=O)c1cc(O)cc(O)c1C2=O | inactive | inactive | inactive | inactive | – | inactive | – | inactive | – | – | – | inactive | inactive | – | inactive | inactive | – | inactive | – | inactive
CCOC(=O)C(C)Oc1cccc2c(=O)n(CC(=O)Nc3ccc4c(c3)OCCO4)ccc12 (centres undefined) | inactive | inactive | inactive | inactive | – | inactive | inactive | inactive | inactive | inactive | inactive | inactive | – | – | inactive | – | inactive | – | – | –
Cc1cccc(C#Cc2ccccc2)n1 | inactive | inactive | inactive | inactive | inactive | – | – | inactive | inactive | inactive | – | inactive | inactive | – | inactive | – | inactive | inactive | – | –
O=c1cc(N2CCOCC2)oc2c(-c3ccccc3)cccc12 | 3.69 µM (active) | 414 nM (active) | 4.65 µM (active) | inactive | 2.59 µM (active) | inactive | – | inactive | inactive | inactive | 26.7 µM (active) | inactive | inactive | – | inactive | – | inactive | inactive | – | inactive
CC(=O)N1CCN(c2ccc(OC[C@H]3CO[C@](Cn4ccnc4)(c4ccc(Cl)cc4Cl)O3)cc2)CC1 | inactive | inactive | inactive | inactive | – | inactive | inactive | inactive | inactive | – | – | inactive | inactive | – | inactive | – | – | – | – | –
